iPSC survival up = hiPSC single-cell survival enhancement | ATPlite luminescence; 100% = ROCK inhibitor wells, 0% = DMSO | survival enhancement, % at 20 µM | 0.044% of 360,000 active; in the data active = survival enhancement above about 18%;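 note: cells exposed to compounds for 16 hours before the ATP read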
SKN-1 inh = C. elegans SKN-1 inhibition; C. elegans VP596 Pgst-4::GFP/RFP ratio, acrylamide-induced, 24 h; inhibition, % at 21.8 µM; 0.49% of 360,000 active; AID 624304;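 active = interference check ratio from 0.5 to 1.5 plus GFP to RFP signal ratio inhibition reaching or exceeding a fixed threshold, cut at about 30% in these data, passing the limit was not always enough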
Cardio protect = protects H9c2 cardiomyocytes from peroxide injury; 0.63% of 360,000 active; protection from H2O2 cell death, % at 20 µM; AID 588492; H2O2 injury protection, ATPLite, 2 h;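 active = compounds giving at least 50% protection of heart cells from peroxide-induced death in the single-dose screen, raw or plate-pattern-corrected value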;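 note: 0% = DMSO wells with peroxide and 100% = DMSO wells without peroxide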
CRFR2-BP ag = CRF-BP/CRF-R2 complex agonism; HEK293 CRF-R2/CRF-BP, calcium dye fluorescence (FLIPR); percent of saturating CRF peptide response; activation, % at 13.2 µM; 0.46% of 350,000 active; AID 588473;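 active = activation of at least 50%, plus an integration ratio under a set limit after plate pattern correction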;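 note: plate controls were neutral control wells without compound for no effect and CRF at EC100 for full effect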
CRFR2-BP antag = CRF-BP/CRF-R2 complex antagonism. HEK293 CRF-R2/CRF-BP, CRF-induced calcium fluorescence. 0.59% of 350,000 active. inhibition, % at 11.8 µM. AID 588475;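 active = inhibition of the ligand-induced calcium signal above about 50% at the single tested concentration, limit read from the data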
TAG inh = inhibitors of triacylglycerol accumulation; 0.66% of 230,000 active; inhibition, % at 12.5 µM; H9c2 cells, Nile Red lipid (TAG) fluorescence; cells loaded with 200 µM oleic acid; AID 651582;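 active = pattern-corrected inhibition of lipid staining of at least 50% with the nuclear-stain viability signal not falling by more than 50%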;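 note: 0% = DMSO wells and 100% = triacsin C control wells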
* hit, by the source's call; . = no result given. Rows were chosen to be rich in hits. Some 2.5% of all compounds tested hit in one or more screens of this group.

SMILES | iPSC survival up | SKN-1 inh | Cardio protect | CRFR2-BP ag | CRFR2-BP antag | TAG inh
CCOC(=O)c1ccc(Nc2cc(C)nc3ncnn23)cc1 | 0 | -12 | 1 | -1 | 9 | .
CC[C@]12C(=O)N(C)C[C@H]([C@@H]3C(=O)N(Cc4ccccc4)C(=O)[C@@H]31)N2C(=O)c1ccc(Br)cc1 | -2 | 10 | 0 | 1 | 2 | -16
CSc1ccc(CN2CCC(C)(Oc3ccc(C(C)=O)cc3)C2)cc1 (stereo not drawn) | -1 | 0 | 0 | . | . | -16
O=C(COc1ccc(/C=N/NC(=O)c2ccccc2)cc1)Nc1ccc([N+](=O)[O-])cc1 | 4 | 7 | -4 | 0 | -6 | 7
N#C/C(=C\c1cccnc1)C(=O)Nc1ccccc1 | 0 | 7 | 4 | 1 | -11 | .
COc1ccc(-n2nnnc2SC(C)C(N)=O)cc1 (stereo not drawn) | 2 | 4 | 6 | 0 | -8 | .
CC(Oc1ccccc1)C(=O)Nc1nc(-c2ccncc2)cs1 (stereo not drawn) | 25* | -9 | -7 | 1 | -7 | -6
Cc1ccc(CNC(=O)c2ccc(N3CCC4(CC3)CC(c3ccccc3)=NO4)c(NC(=O)c3cccc(C)c3)c2)cc1 | 1 | 16 | 1 | 4 | -12 | 30
Cc1nn(-c2ccccc2)c(NC(=O)c2cccs2)c(-c2ccccc2Cl)c1=O | 0 | 16 | -2 | 3 | 111* | -2
CC(C)N1CCSC1=S | -1 | -4 | 5 | 0 | -4 | 2
O=C(Nc1sc2c(c1C(=O)c1ccc(Cl)cc1)CCCC2)c1cccnc1 | 4 | 35* | -7 | 1 | 2 | 14
COCCCNc1ccn2nc(-c3ccc(OCc4ccccc4)cc3)cc2n1 | -2 | 27 | -18 | . | . | 1
Cc1cc(SCC(=O)Nc2cccc(S(N)(=O)=O)c2)c(C)cc1Br | 2 | 4 | -21 | 2 | 103* | -1
C=CCC[C@H](CCCCC)OC(=O)/C=C/[C@@H](O)[C@H](O)C[C@H](O)CC=C | 0 | 6 | . | . | . | .
C/C(=N\NC(=O)c1c(Br)c(C)nn1C)c1ccc(NC(=O)c2ccoc2C)cc1 | -1 | -3 | 52* | 0 | -25 | .
CCOCCCNC(=S)Nc1ccc2nc(N3CCOCC3)cc(C)c2c1 | -1 | 25 | -6 | 0 | 7 | .
N#C/C(=C\c1ccc(N2CCOCC2)c([N+](=O)[O-])c1)c1nc2ccccc2[nH]1 | -2 | 7 | 62* | 0 | -37 | .
CC(C)(C)C(=O)Nc1sc2c(c1C#N)CCN(Cc1ccccc1)C2 | -1 | 23 | -7 | 162* | -146 | -20
O=C1CC(NNC(=O)c2ccc(Br)cc2)C(=O)N1 (stereo not drawn) | 1 | 43* | 5 | -1 | 10 | 9
Cc1cc(CNC(=O)COC(=O)Cn2[nH]c(=O)c3ccccc3c2=O)cc(C)c1O | 0 | 1 | 104* | -1 | 11 | -2
N#CC1(NC(=O)COC(=O)C2CCN(S(=O)(=O)c3ccc4c(c3)OCCO4)CC2)CCCCC1 | -1 | -17 | -4 | -1 | 14 | 11
Cc1cc2[nH]c(=O)c(=O)[nH]c2cc1S(=O)(=O)Nc1cccc(C)c1C | 0 | -6 | -4 | -1 | 5 | .
Cc1occc1C(=O)NC(C)C12CC3CC(CC(C3)C1)C2 (stereo not drawn) | 0 | 5 | 4 | -21 | 52* | -11
CC(C)(C)OC(=O)Nc1ccccc1-n1nnnc1C(C(=O)c1ccc(F)cc1)N1CCN(c2ccccn2)CC1 (stereo not drawn) | . | 8 | . | . | . | .
COc1ccc(S(=O)(=O)N(CC(=O)O)c2ccccn2)cc1 | -1 | 15 | -2 | -2 | 2 | 1
SMILES | iPSC survival up | SKN-1 inh | Cardio protect | CRFR2-BP ag | CRFR2-BP antag | TAG inh
C=CCNc1nc2cc(-c3ccccc3C)sc2c(=O)n1C | 1 | -7 | -3 | . | . | 26
CCOc1ccc(NC(=O)C2CCCN(S(=O)(=O)c3c(C)nn(C)c3C)C2)cc1 (stereo not drawn) | 0 | 34* | 1 | -1 | -1 | .
COc1cc(/C=N/NC(=O)c2ccccc2O)ccc1OCC(=O)Nc1ccccc1 | 0 | 16 | 78* | -1 | 13 | -8
Cc1onc(-c2ccccc2)c1C(=O)N/N=C/c1cc(Br)c(Br)o1 | -2 | 13 | -1 | 2 | 103* | .
Fc1ccc(CSc2nnc(-c3cccs3)o2)cc1 | 3 | 58* | -3 | -3 | 19 | .
C=CCc1c(C)nc(N)[nH]c1=O | 7 | 10 | 19 | -1 | 13 | .
